Measured values taken from PubChem BioAssay.
The source made the active and inactive calls.

Legend:
[1] = test system: Human papillomavirus type 1a protein E7 (residues 44-93); assay: HPV1a E7 fragment binders on microarrays, primary screen, biochemical, small-molecule microarray, residues 44-93, 635 nm fluorescence (AID 1108); conditions: small-molecule microarray binding, fluorescence 635 nm; higher = more signal;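 note: E7 fragment applied at 1 µg/mL in TBST for 1 h at 4 C; score combines spot fluorescence with its signal to noise ratio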
[2] = modulators of HCV replicon luciferase signal, primary screen, HCV replication inhibitor project, Huh7 cells, luciferase reporter (AID 1109); conditions: 48 h, higher = more signal;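 note: huh7 hepatoma cells harbouring a luciferase neomycin HCV replicon reporter; luciferase luminescence as measure of HCV replicon replication; test concentration not given here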
[3] = molecular target: Left-right determination factor 2 (Homo sapiens) (UniProt O00292); assay: LEFTY2 binders on small-molecule microarrays, primary screen, biochemical, small-molecule microarray, 635 nm fluorescence scan (AID 1110); conditions: LEFTY2 binding, higher = more signal
Chain of Left-right determination factor 2 (Homo sapiens) (O00292 whole entry, looked up): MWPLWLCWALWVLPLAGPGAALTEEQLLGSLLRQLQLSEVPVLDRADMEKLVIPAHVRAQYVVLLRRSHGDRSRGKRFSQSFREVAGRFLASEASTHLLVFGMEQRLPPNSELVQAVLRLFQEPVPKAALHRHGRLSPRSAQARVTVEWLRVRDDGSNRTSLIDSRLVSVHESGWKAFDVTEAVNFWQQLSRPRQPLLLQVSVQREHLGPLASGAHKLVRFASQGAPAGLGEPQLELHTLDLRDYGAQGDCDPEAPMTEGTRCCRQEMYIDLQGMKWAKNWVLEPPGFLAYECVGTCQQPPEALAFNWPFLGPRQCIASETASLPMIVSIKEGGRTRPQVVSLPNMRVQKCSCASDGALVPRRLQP

[4] = molecular target: Calmodulin-1 (Homo sapiens) (UniProt P0DP23); assay: CALM1 binders on microarrays, EGTA buffer, profiling panel, biochemical, small-molecule microarray, Cy5-labelled CALM1 (AID 1111); conditions: Cy5-CALM1 binding fluorescence, higher = more signal;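 note: labelled calmodulin applied in Tris saline Tween buffer holding calcium plus EGTA and DTT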
[5] = molecular target: Calmodulin-1 (Homo sapiens) (UniProt P0DP23); assay: calcium-bound CALM1 binders on microarrays, profiling panel, artefact control for SMM control-protein annotation, biochemical, small-molecule microarray, Cy5-labelled CALM1, plus calcium (AID 1112); conditions: Cy5-CALM1 binding fluorescence, higher = more signal;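 note: score merges spot fluorescence with signal to noise from triplicate slides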
[6] = small-molecule microarray binders of probe aWnt5a, primary screen, biochemical, biotinylated probe, 635/667 nm fluorescence (AID 1113); conditions: higher = more signal;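 note: score merges 667 nm fluorescence intensity with signal-to-noise per printed feature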
[7] = small-molecule microarray binders of probe aShh, primary screen, biochemical, biotinylated probe, 635/667 nm fluorescence (AID 1114); conditions: higher = more signal;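 note: probe is biotin-labelled aShh protein from a stem cell growth factor screen; measures binding of labelled protein to compounds printed on the slide; score merges feature fluorescence at 667 nm with signal-to-noise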
[8] = small-molecule microarray binders of probe aNog, primary screen, biochemical, biotinylated probe, 635/667 nm fluorescence (AID 1115); conditions: higher = more signal;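 note: probe is biotinylated aNog protein used at 0.15 µg/mL for 1 h at 4 C; z-score combines 667 nm fluorescence of each spot with its signal to noise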
[9] = molecular target: Torsin-1A-interacting protein 1 (Homo sapiens) (UniProt Q5JTV8); assay: LAP1 binders from COS7 cell lysate, primary screen, small-molecule microarray, 635/667 nm fluorescence (AID 1116); conditions: COS7-hLAP1 lysate binding, 635 nm fluorescence, higher = more signal
Chain of Torsin-1A-interacting protein 1 (Homo sapiens) (Q5JTV8 whole entry, looked up): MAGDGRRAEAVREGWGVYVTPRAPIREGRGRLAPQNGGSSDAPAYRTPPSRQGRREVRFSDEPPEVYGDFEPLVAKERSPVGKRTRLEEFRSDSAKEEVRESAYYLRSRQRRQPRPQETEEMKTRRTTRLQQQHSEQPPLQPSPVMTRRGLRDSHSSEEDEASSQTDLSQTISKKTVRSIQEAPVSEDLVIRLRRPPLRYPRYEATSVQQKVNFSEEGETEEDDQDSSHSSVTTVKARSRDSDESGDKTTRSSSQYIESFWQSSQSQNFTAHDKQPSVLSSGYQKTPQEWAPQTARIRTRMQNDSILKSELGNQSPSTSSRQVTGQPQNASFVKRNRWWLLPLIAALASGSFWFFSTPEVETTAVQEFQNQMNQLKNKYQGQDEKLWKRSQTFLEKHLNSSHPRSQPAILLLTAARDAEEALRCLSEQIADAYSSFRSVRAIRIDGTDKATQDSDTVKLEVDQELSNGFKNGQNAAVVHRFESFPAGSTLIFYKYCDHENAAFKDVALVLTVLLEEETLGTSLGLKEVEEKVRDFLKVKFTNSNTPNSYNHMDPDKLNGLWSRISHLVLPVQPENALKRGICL

[10] = molecular target: Alpha-bungarotoxin (Bungarus multicinctus) (UniProt P60615); assay: alpha-bungarotoxin binders on microarray, profiling panel, artefact control for SMM control protein annotation, biochemical, small-molecule microarray, Alexa647 label, 635/667 nm fluorescence (AID 1117); conditions: alpha-BTX-A647 binding fluorescence, higher = more signal
Chain of Alpha-bungarotoxin (Bungarus multicinctus) (P60615 whole entry, looked up): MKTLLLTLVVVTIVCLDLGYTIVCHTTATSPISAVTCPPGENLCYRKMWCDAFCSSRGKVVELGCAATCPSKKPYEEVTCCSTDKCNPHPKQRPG

Albumin (Bos taurus) = Albumin (Bos taurus) (UniProt P02769); assay: bovine serum albumin binders on microarray, profiling panel, artefact control for SMM control protein annotation, biochemical, small-molecule microarray, Alexa647 label, 635/667 nm fluorescence (AID 1118); conditions: BSA-A647 binding, fluorescence 635 nm, higher = more signal;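 note: score merges 667 nm emission intensity and signal-to-noise per printed compound spot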
Chain of Albumin (Bos taurus) (P02769 whole entry, looked up): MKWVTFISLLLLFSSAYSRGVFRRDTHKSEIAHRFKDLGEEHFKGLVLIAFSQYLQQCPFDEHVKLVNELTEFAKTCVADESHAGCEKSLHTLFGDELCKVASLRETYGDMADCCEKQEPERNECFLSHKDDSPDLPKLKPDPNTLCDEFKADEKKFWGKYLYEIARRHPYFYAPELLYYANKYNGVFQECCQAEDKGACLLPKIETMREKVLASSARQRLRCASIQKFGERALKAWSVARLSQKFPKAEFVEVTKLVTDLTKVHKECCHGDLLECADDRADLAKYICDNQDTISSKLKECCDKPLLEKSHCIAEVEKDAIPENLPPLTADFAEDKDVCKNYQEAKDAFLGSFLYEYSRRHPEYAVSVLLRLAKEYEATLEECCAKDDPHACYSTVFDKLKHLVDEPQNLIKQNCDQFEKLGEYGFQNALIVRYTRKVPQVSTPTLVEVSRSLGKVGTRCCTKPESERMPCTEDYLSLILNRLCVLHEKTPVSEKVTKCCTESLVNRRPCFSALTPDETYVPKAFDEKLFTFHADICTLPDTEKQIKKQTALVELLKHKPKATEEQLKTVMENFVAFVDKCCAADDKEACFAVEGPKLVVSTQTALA

[11] = small-molecule microarray binders of probe aXIP, primary screen, biochemical, NeuroSMM set, 635/667 nm fluorescence (AID 1119); conditions: higher = more signal, called active from +8 up or from −8 down;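 note: probe is the protein aXip251-270 applied at 1 µg/mL to compound-printed slides; binding of probe to printed compounds measured as 667 nm fluorescence plus signal to noise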
[12] = small-molecule binders of probe aNOTCH3, primary screen, biochemical, small-molecule microarray, 635/667 nm fluorescence (AID 1120); conditions: higher = more signal;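 note: probe is a biotin-tagged antibody raised against NOTCH3 rather than NOTCH3 protein; score merges spot fluorescence near 667 nm with spot signal to noise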
[13] = small-molecule binders of probe aNOTCH2, primary screen, biochemical, small-molecule microarray, 635/667 nm fluorescence (AID 1121); conditions: higher = more signal;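 note: score merges feature fluorescence read at 667 nm with its signal to noise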
[14] = molecular target: Carbonic anhydrase 2 (Homo sapiens) (UniProt P00918); assay: CAII small-molecule binders, profiling panel, biochemical, small-molecule microarray, Alexa647-labelled CAII (AID 1122); conditions: CAII-A647 binding fluorescence, higher = more signal
[15] = COS7 lysate on small-molecule microarray, probe aHis, 635 nm (AID 1123); conditions: COS7 cell lysate, fluorescence, higher = more signal;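 note: z-score combines 667nm fluorescence intensity with signal-to-noise per printed compound spot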
[16] = compound binding in COS7 lysate, probe aLAP1, primary screen, cell lysate, small-molecule microarray (AID 1124); conditions: probe aLAP1, fluorescence, higher = more signal;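 note: lysate comes from COS7 cells expressing LAP1 and is applied at 0.3 µg/mL; score merges spot fluorescence near 667 nm with signal-to-noise over triplicate slides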
Sam68 (KHDRBS1) = assay: Sam68 small-molecule binders, primary screen, biochemical, small-molecule microarray, 635 nm fluorescence (AID 1125); conditions: small-molecule microarray binding, higher = more signal;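 note: score merges 667 nm channel intensity with signal to noise over triplicate slides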
[17] = test system: Chordin-like protein 2 (CHRDL2); assay: CHRDL2 small-molecule binders, primary screen, biochemical, small-molecule microarray, 635 nm fluorescence (AID 1126); conditions: small-molecule microarray binding, fluorescence 635 nm; higher = more signal;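 note: printed compound slides probed with Chrdl2 protein at 4 µg/mL for 1 h at 4 C; score merges 667 nm emission intensity with signal to noise over three replicate slides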
[18] = molecular target: Concanavalin-A (Canavalia ensiformis) (UniProt P02866); assay: ConA small-molecule binders, primary screen, artefact control for SMM control protein annotation, biochemical, small-molecule microarray, Alexa647 label, 635 nm (AID 1127); conditions: ConA-A647 binding fluorescence, higher = more signal;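 note: z combines 667 nm emission intensity with signal-to-noise across three replicate slides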
Chain of Concanavalin-A (Canavalia ensiformis) (P02866 whole entry, looked up): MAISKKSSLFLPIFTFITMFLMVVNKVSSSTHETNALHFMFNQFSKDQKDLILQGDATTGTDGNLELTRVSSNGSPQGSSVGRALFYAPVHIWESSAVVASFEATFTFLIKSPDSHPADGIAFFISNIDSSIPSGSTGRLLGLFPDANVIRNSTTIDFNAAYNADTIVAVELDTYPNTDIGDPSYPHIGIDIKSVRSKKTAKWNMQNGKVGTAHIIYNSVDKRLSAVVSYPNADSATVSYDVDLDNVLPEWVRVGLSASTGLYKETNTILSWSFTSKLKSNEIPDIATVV

Row | Structure (SMILES) | composite z-score [1] | z-score [2] | composite z-score [3] | composite z-score [4] | composite z-score [5] | composite z-score [6] | composite z-score [7] | composite z-score [8] | composite z-score [9] | composite z-score [10] | composite z-score (Albumin (Bos taurus)) | composite Z-score [11] | composite z-score [12] | composite z-score [13] | composite z-score [14] | composite z-score [15] | composite z-score [16] | composite z-score (Sam68 (KHDRBS1)) | composite z-score [17] | composite z-score [18]
1 | COc1cccc([C@H]2Oc3ccc(OC)cc3C(=NO[C@@H]3O[C@H](COC(C)=O)[C@@H](OC(C)=O)[C@H](OC(C)=O)[C@H]3OC(C)=O)[C@@H]2O)c1 | 0.104 | -1.12 | 0.507 | -0.446 | -0.552 | 0.0206 | 0.137 | 0.124 | -0.178 | -0.275 | 0.0351 | 1.25 (inactive) | -0.0598 | -0.141 | -0.403 | 0.1 | 0.474 | 0.153 | -0.0174 | -0.143
2 | CO[C@H]1COC(=O)CCC[C@@H](C)[C@H](OC)COC(=O)[C@@H](C)NC(=O)CC=C[C@@H]1C | -1.44 | -1.29 | 1.19 | -0.654 | -1.61 | -0.117 | 0.0483 | -0.0684 | 0.992 | -0.314 | -0.46 | 0.667 (inactive) | -0.0647 | -0.134 | -0.716 | -1.8 | -0.126 | 0.186 | 1.45 | -0.456
3 | CCOC(=O)[C@H](Cc1ccccc1)NC(=O)CCC1CC(OC(=O)NCc2cccc3ccccc23)CC2(CCCC(COC(=O)NCCC(C)C)O2)O1 (stereo not given in full) | -2.01 | -0.134 | 0.215 | 0.56 | -0.29 | -0.13 | 0.0141 | -0.372 | -0.0831 | 1.09 | 0.793 | 0.142 (inactive) | -0.0956 | -0.133 | 0.742 | 0.426 | 0.23 | -1.08 | -0.0587 | 0.653
4 | CCN1C(=O)[C@H]2[C@H]3[C@H](O)[C@H](O)CC(=NOCC(C)C)[C@@H]3CC[C@H]2C1=O | 1.33 | -0.0305 | 0.32 | -0.39 | -0.682 | -0.096 | -0.0709 | -0.255 | 0.317 | 0.13 | 0.612 | -0.0562 (inactive) | 0.179 | -0.126 | 0.459 | 1.1 | -0.202 | 1.3 | 0.72 | 0.0131
5 | COC(=O)C1=C(C)N(Cc2ccccc2)[C@]23O[C@](C(=O)OC)(C(=O)N2[C@@H]1c1ccccc1)C(C(=O)OC)=C3C(=O)OC | 1.3 | -2.76 | 0.88 | -0.328 | -1.19 | -0.0346 | -0.138 | 0.229 | 0.569 | -0.129 | 0.387 | -0.177 (inactive) | 0.201 | -0.0439 | 0.489 | 0.421 | -0.624 | 0.988 | 0.503 | 1.18
6 | C=C(C)C(=O)OCC1CN2[C@@H](CC[C@@H](C)[C@@H]2c2ccc(Br)cc2)C(=O)O1 (stereo not given in full) | 0.0141 | 0.159 | 0.501 | -0.15 | -0.566 | -0.199 | -0.229 | 0.184 | 0.522 | 0.499 | 0.188 | -0.168 (inactive) | 0.0539 | -0.11 | -0.062 | 0.0971 | -0.126 | 0.671 | 0.691 | 0.59
